This passage reports Potency results from PubChem BioAssay (NCATS).

Assay [1] is described as follows: Primary qHTS for inhibitors of SARS-S pseudo-typed particle cell entry (AID 1479145). Also: nearly all actives have a fitted effect of over 45% in size. Also: potency is read from the fitted curve at half-maximal effect.
Assay [2] can be described thus: Primary qHTS for Huh7 cytotoxicity: counterscreen for inhibitors of MERS-S pseudotyped particle cell entry (AID 1479147).
The nature of assay [3]: Primary qHTS for inhibitors of MERS-S pseudo-typed particle cell entry (AID 1479149). Also: nearly all actives have a fitted effect of over 60% in size.
Assay [4] can be described thus: Primary qHTS for Vero E6 cytotoxicity: counterscreen for inhibitors of SARS-S pseudo-typed particle cell entry (AID 1479150).

Inconclusive results are not listed. Calls of active or inactive are those of the source. Calls follow the shape of the full dose curve.

`C[C@]12C=CC(=O)C=C1CC[C@H]1[C@@H]3C[C@@H](O)[C@](O)(C(=O)CO)[C@@]3(C)C[C@H](O)[C@@]12F`: the Potency result in assay [1], in assay [2], in assay [3] and in assay [4] was “inactive” each time.
Take `CC(=O)[C@H]1CC[C@H]2[C@@H]3CC=C4C[C@@H](O)CC[C@]4(C)[C@H]3CC[C@]12C`: the Potency entry in assay [1], in assay [2] and in assay [4] was “inactive” each time.
Take `CCN(CC)CC(=O)OCC(=O)[C@@]1(O)CC[C@H]2[C@@H]3CCC4=CC(=O)CC[C@]4(C)[C@H]3[C@@H](O)C[C@@]21C`: the Potency entry in assay [1], in assay [2] and in assay [4] was “inactive” in each case.
`C[C@]12CCC(=O)C=C1[C@@H]1C[C@@H]1[C@H]1[C@@H]3[C@@H]4C[C@@H]4[C@@]4(CCC(=O)O4)[C@@]3(C)CC[C@@H]12`: the Potency entry in assay [1], in assay [2] and in assay [4] was “inactive” in each case.
Consider `NS(=O)(=O)c1ccc(N2CCCCS2(=O)=O)cc1`, for which the Potency result in assay [1], in assay [2], in assay [3] and in assay [4] was “inactive” each time.
With `CCN(CCCCOC(=O)c1ccc(OC)c(OC)c1)C(C)Cc1ccc(OC)cc1` (configuration not stated), in assay [1], the Potency was 11.2 µM (active). Further, the Potency result in assay [2] and in assay [4] was “inactive” throughout.
As for `CC[C@H](c1ccc(O)cc1)[C@@H](CC)c1ccc(O)cc1`, the Potency entry in assay [1], in assay [2] and in assay [4] was “inactive” throughout.
As to `Nc1ccc(N=Nc2ccccc2)c(N)n1`, the Potency result in assay [1], in assay [2], in assay [3] and in assay [4] was “inactive” each time.
As to `FC(F)(F)C(F)(F)C(F)(F)C(F)(F)C(F)(F)C(F)(F)C(F)(F)C(F)(F)Br`, the Potency entry in assay [1], in assay [2] and in assay [4] was “inactive” each time.
Regarding `COc1cc(C(=O)OCCCN2CCCN(CCCOC(=O)c3cc(OC)c(OC)c(OC)c3)CC2)cc(OC)c1OC`, the Potency in assay [1] was 11.2 µM (active). Besides, the Potency result in assay [2] and in assay [4] was “inactive” throughout.
As for `C/C(=C(/OCCOc1ccc(Cl)cc1)c1ccc(Cl)cc1Cl)n1ccnc1`, the Potency result in assay [1], in assay [2], in assay [3] and in assay [4] was “inactive” throughout.
